Results on 40 compounds are retold here after PubChem BioAssay (NCATS).

SMILES strings stand for the structures. Positions of bridges follow the written chain, without caps; N, C: chain ends. Non-standard residues stand in square brackets, D forms with d. Residues, ends and D or L forms follow the SMILES beside them. ξ: configuration not given here. *: point of attachment. Octanoyl(6-Me) = CCC(C)CCCCC(=O)*; ξThr(3R) = C[C@@H](O)C(N)C(=O)O; dDab = NCC[C@@H](N)C(=O)O; Dab = NCC[C@H](N)C(=O)O

This assay is described as follows: qHTS profiling of the MIPE4 collection as inhibitors of Plasmodium falciparum (HB3) proliferation (AID 743347).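 Note: plate controls were DMSO vehicle wells for no effect and artemisinin wells for full effect.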 The conditions noted are these: P. falciparum HB3 in erythrocytes, SYBR Green DNA, 72 h; at 28.5 µM (top of the series) unless noted. From the text: Plasmodium falciparum is a virulent malarial parasite that kills 1-2 million people worldwide each year. Transmitted by mosquitoes, the sporozoite form of the parasite enters the blood stream to infect hepatocytes, where they become merozoites that infect red blood cells (erythrocytes). Within erythrocytes, merozoites begin a […] cycle of growth and division, after which the parasite is released to infect new red blood cells. Gametocytes, which form within erythrocytes as well, circulate in the bloodstream and are ingested by the mosquito, thereby completing the life cycle. To profile malarial isolates for differential chemical responses and to identify inhibitors of malarial growth, an assay that measures P. falciparum growth and replication within erythrocytes was employed. This assay uses a DNA binding fluorescent dye (SYBR Green) to detect parasite DNA following cell lysis. Because mature erythrocytes lack DNA, only Plasmodium-derived DNA is detected.
The SYBR Green viability assay was adapted from a method described previously (Plouffe et al., 2008). For screening 3 ul culture medium was dispensed into 1536 well black clear bottom plates (Aurora Biotechnologies) using a Multidrop Combi (Thermo Fisher Scientific Inc.), 23 nL compounds in DMSO were added by a pin tool (Kalypsys), and 5 ul of erythrocytes infected with P. falciparum (0.3% parasitemia, 2.5% hematocrit final concentration) were added. The plates were incubated at 37 C in a humidified incubator in 5% CO2 for 72 h, and 2 ul lysis buffer (20 mM Tris HCl, 10 mM EDTA, 0.16% saponin, 1.6% triton X, 10X SYBR Green I supplied as 10,000X […] by Invitrogen) was added to each well. The plates were mixed for 25 sec with gentle shaking and incubated overnight at room temperature in the dark. The following morning, fluorescence intensity at 485(14) nm excitation and 535(25) nm emission wavelengths was measured on an EnVision (Perkin Elmer) plate reader. Plate reads were normalized relative to the control inhibitor (0.29 uM artemisinin) and vehicle (DMSO) wells present on each plate and then corrected by an algorithm using vehicle-only control plates at the beginning and end of the compound plate stack.
The compound `C[C@H](NC(=O)Cc1cc(F)cc(F)c1)C(=O)N[C@H](C(=O)OC(C)(C)C)c1ccccc1` registered a growth, % of control of 99.7%.

As to `C[C@H](NC(=O)[C@@H](O)c1cc(F)cc(F)c1)C(=O)N[C@@H]1C(=O)N(C)c2ccccc2-c2ccccc21`, the growth, % of control came to 8.44%.

`CCOc1cc2c(c(F)c1OCC)C(=N)N(CC(=O)c1cc(N3CCOCC3)c(OC)c(C(C)(C)C)c1)C2` showed a growth, % of control of 6.22%.

`Oc1cc2c(cc1O)C1c3ccc(O)c(O)c3OCC1(O)C2` (stereo not given) returned a growth, % of control of 9.94%.

Take `CN[C@H]1[C@@H](O)[C@@H]2O[C@@H]3O[C@H](C)CC(=O)[C@]3(O)O[C@@H]2[C@@H](NC)[C@H]1O`: the growth, % of control was determined as 6.56%.

`C[C@]12CC[C@@H]3c4ccc(O)cc4CC[C@H]3[C@H]1CC[C@H]2O`: the growth, % of control was found to be 86.3%.

On to `COC(=O)C=CC(=O)OC`, for which the growth, % of control amounted to 96.5%.

For `FC(F)c1nc2ccccc2n1-c1nc(N2CCOCC2)nc(N2CCOCC2)n1`, the growth, % of control stood at 3.1%.

For the compound `Cc1ccc2nc(NCCN)c3ncc(C)n3c2c1`, the growth, % of control turned out to be 81.1%.

Take `Oc1ccc([C@@H]2Oc3ccc(O)cc3[C@@H]3CCC[C@@H]32)cc1`: the growth, % of control amounted to 81.1%.

`Cc1cnc(Nc2ccc(N3CCN(C)CC3)cc2)nc1Nc1cccc(S(=O)(=O)NC(C)(C)C)c1` came in with a growth, % of control of 3.11%.

In the case of `CC[C@H]1OC(=O)[C@H](C)[C@@H](O[C@H]2C[C@@](C)(OC)[C@@H](O)[C@H](C)O2)[C@H](C)[C@@H](O[C@@H]2O[C@H](C)C[C@H](N(C)C)[C@@H]2O)[C@](C)(OC)C[C@@H](C)C(=O)[C@H](C)[C@@H](O)[C@]1(C)O`, the growth, % of control was determined as 51.5%.

Regarding `CCC(C)CCCCC(=O)N[C@@H](CCN)C(=O)NC(C(=O)N[C@H](CCN)C(=O)N[C@@H]1CCNC(=O)C([C@@H](C)O)NC(=O)[C@@H](CCN)NC(=O)[C@@H](CCN)NC(=O)[C@@H](CC(C)C)NC(=O)[C@H](Cc2ccccc2)NC(=O)[C@H](CCN)NC1=O)[C@@H](C)O` (stereo partly drawn) ({Octanoyl(6-Me)}-[Dab][ξThr(3R)][dDab][dDab][Dab]F[dL][dDab][dDab][ξThr(3R)]; lactam 4-C), the growth, % of control came to 96.2%.

Compound `CC(C)C[C@H](NC(=O)[C@@H](NC(=O)c1cccc(-c2ccccc2)n1)[C@@H](C)O)B(O)O` returned a growth, % of control of 3.76%.

Compound `O=C1NCCc2[nH]c(-c3ccncc3)cc21` returned a growth, % of control of 5.62%.

Take `Cc1nc(NC(=O)N2CCC[C@@H]2C(N)=O)sc1-c1ccnc(C(C)(C)C(F)(F)F)c1`: the growth, % of control was 5.19%.

As to `CC(C)(O)Cn1c(NC(=O)c2ccc(-c3cn[nH]c3)s2)nc2cc(CN3CCOCC3)ccc21`, the growth, % of control turned out to be 6.36%.

`CNC(=O)Nc1ccc(-c2nc(N3CC4CCC(C3)O4)c3cnn(C4CCC5(CC4)OCCO5)c3n2)cc1` showed a growth, % of control of 3.02%.

On to `O=C(NC1CC1)c1cccc(-c2ccc3c(NC(=O)C4CC4)n[nH]c3c2)c1`, for which the growth, % of control was 63.3%.

Compound `Cn1c(Nc2ccc(C(F)(F)F)cc2)nc2cc(Oc3ccnc(-c4ncc(C(F)(F)F)[nH]4)c3)ccc21` came in with a growth, % of control of 8.58%.

For the compound `CCC(C=C[C@@H]1OC(=O)C=C[C@H]1C)=C[C@H](C)CC=CC(C)=C[C@@H](C)C(=O)[C@@H](C)[C@H](O)[C@@H](C)CC(C)=CC(=O)O`, the growth, % of control was 577% [at 1.06 µM].

As for `COC[C@H](NC(=O)c1cnc(C)s1)C(=O)N[C@@H](COC)C(=O)N[C@@H](Cc1ccccc1)C(=O)[C@@]1(C)CO1`, the growth, % of control is 5.53%.

As for `Cc1cnn(C)c1C(=O)Nc1cc(Nc2ccc3c(C=Cc4ccccn4)n[nH]c3c2)ccc1F`, the growth, % of control came out at 6.36%.

The compound `C[C@@H]1CC[C@@]2(OC1)OC1CC3C4CC=C5CC(O)CCC5(C)C4CCC3(C)C1[C@@H]2C` (stereo not given in full) displayed a growth, % of control of 99.7%.

As for `C=C[C@@H]1CN2CCC1C[C@H]2[C@H](O)c1ccnc2ccc(OC)cc12` (stereo not given in full), the growth, % of control stood at 12.1%.

`C[C@@]12C[C@@]3(O)O[C@@H](O1)[C@]1(COC(=O)c4ccccc4)[C@@H]3C[C@@]12O[C@@H]1O[C@H](CO)[C@@H](O)[C@H](O)[C@@H]1O` returned a growth, % of control of 109%.

In the case of `C=C1C(=CC=C2CCC[C@]3(C)[C@@H]([C@H](C)CCCC(C)(C)O)CC[C@@H]23)C[C@@H](O)C[C@@H]1O`, the growth, % of control was 9.14%.

`C=C(C)[C@@H]1CC[C@]2(C)CC[C@]3(C)[C@H](CC[C@@H]4[C@@]5(C)CC[C@H](O)C(C)(C)[C@H]5CC[C@]43C)[C@@H]12` gave a growth, % of control of 37.4%.

`COc1cc(C)c(Sc2cnc(NC(=O)c3ccc(CNC(C)C(C)(C)C)cc3)s2)cc1C(=O)N1CCN(C(C)=O)CC1` (stereo not given): the growth, % of control worked out at 4.86%.

Take `OC[C@@H](O)[C@@H](O)[C@H](O)[C@@H](O)CO`: the growth, % of control was determined as 70.6%.

In the case of `Cc1ccc(-n2[nH]c(C)c(N=Nc3cccc(-c4cccc(C(=O)O)c4)c3O)c2=O)cc1C`, the growth, % of control was found to be 72.9%.

As to `C=CCNC1=C2C[C@@H](C)C[C@H](OC)[C@@H](O)[C@@H](C)C=C(C)[C@H](OC(N)=O)[C@@H](OC)C=CC=C(C)C(=O)NC(=CC1=O)C2=O`, the growth, % of control was 4.67%.

`CCn1c(=O)c2c(nc(C=Cc3ccc(OC)c(OC)c3)n2C)n(CC)c1=O` yielded a growth, % of control of 47.9%.

For the compound `COc1cc(O)c2c(c1)C1OC1C[C@H](O)[C@H](O)C(=O)C=CC[C@H](C)OC2=O` (stereo not given in full), the growth, % of control stood at 2.42%.

As for `Nc1cccc2c1C(=O)N(C1CCC(=O)NC1=O)C2=O` (stereo not given), the growth, % of control was determined as 49.9%.

The compound `CC(C(C)N1CC(=O)NC(=O)C1)N1CC(=O)NC(=O)C1` (stereo not given) yielded a growth, % of control of 98.2%.

`COc1ccc(C=Cc2cc(OC)c(OC)c(OC)c2)cc1NC(=O)[C@H](N)CO` registered a growth, % of control of 85.5%.

As to `Oc1cc(-c2nc(-c3ccccc3)[nH]c2-c2ccncc2)ccc1Cl`, the growth, % of control is 3.61%.

For the compound `CCc1cc(C(C)=NOCc2ccc(C3CCCCC3)c(C(F)(F)F)c2)ccc1CN1CC(C(=O)O)C1`, the growth, % of control was determined as 11.3%.

Compound `COc1ccc(S(=O)(=O)Nc2cccnc2Nc2ccc(O)cc2)cc1` gave a growth, % of control of 51.4%.
